Activity calls are given as the source filed them.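 Rule for the calls, unless noted: active = visual image review flags a hit and inhibition of aggregation exceeds 20%; inconclusive = visual hit but inhibition at or below 20%; inactive = no hit on visual image review.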
Tests used:
[1] = inhibitors of TNFa-induced NFkB p65 translocation, primary screen, imaging, HUVEC, MLSMR starter and 10KST1 sets (AID 438;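 active = inhibition above 20% together with a positive visual image hit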;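 note: compound added about 3h40 before a 20 min TNFalpha stimulation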;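 for inhibition: signal is the nuclear over cytoplasmic p65 intensity ratio per well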); details: HUVEC TNFa-induced p65 nuclear translocation; cell count: measured here: nuclei count (cytotoxicity indicator), at 2.08 µM; inhibition: at 2 µM, stronger effect = higher value, 0% TNFa-plus-vehicle, 100% no-TNFa wells
[2] = reduction of polyQ htt aggregates in cells – imaging, exon1htt(103Q)mCFP cells, high-content imaging, primary screen (AID 483); details: exon1htt(103Q)mCFP cell line, aggregate imaging, at 2 µM; inhibition of aggregation: stronger effect = higher value; nuclei count: measured here: cell count, toxicity;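 note: compound exposure lasted 3 days before fixation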;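 for nuclei count: percent of the per-plate median nuclei count of sample wells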
[3] = endothelial E-selectin expression blockers – imaging, HUVEC, immunofluorescence, MLSMR starter and 10KST1 sets, primary screen (AID 487;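 active = visually confirmed hit in the image check and inhibition above 20%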;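 for inhibition: signal is fraction of cell area covered by stained E-selectin grains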;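 for nuclei count: 100% = median nuclei count of all wells on the same plate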); details: HUVEC TNFalpha-induced E-selectin immunofluorescence imaging, at 2 µM; inhibition: stronger effect = higher value; nuclei count: measured here: cell number, toxicity
[4] = biological target: Voltage-gated potassium channel subunit beta-2 (Rattus norvegicus) (UniProt P62483); assay: inhibitors of rat Kvbeta2 reductase activity – biochemical, NADPH fluorescence, primary screen (AID 622;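 active = fluorescence slope higher than the sample average by over 3 SD, cut at about -0.22 in these data, passing the limit was not always enough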;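 note: slope of raw intensity against log time taken from 70 to 1610 s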); details: recombinant KvBeta, 4-cyanobenzaldehyde reduction, at 10 µM, stronger effect = higher value
[5] = biological target: Voltage-gated potassium channel subunit beta-2 (Rattus norvegicus) (UniProt P62483); assay: enhancers of rat Kvbeta2 NADPH turnover – biochemical, NADPH fluorescence, primary screen (AID 623;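 active = NADPH fluorescence slope more negative than the mean of all samples by about 3 SD, 99.7% confidence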;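 note: fluorescence intensity change per second fitted from 20 to 320 s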); details: Recombinant KvBeta, NADPH fluorescence decrease slope, 10 min; at 10 µM; stronger effect = lower value
[6] = biological target: Alpha-2C adrenergic receptor (Homo sapiens) (UniProt P18825); assay: compounds altering alpha2C-coupled GIRK flux – cell-based, HEK293 alpha2C/GIRK1/2, thallium flux, primary screen (AID 624;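 active = fluorescence slope after compound addition differing from the mean of all screened samples at 99.7% confidence, in either direction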;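 note: slope of fluorescence ratio to pre-addition baseline per second over 15 to 24 s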); details: thallium flux BTC fluorescence, at 10 µM, actives lie on both sides
[7] = blockers of RIG-like receptor reporter activation – cell-based, Sendai virus stimulus, luciferase, 10K MLSCN set, TLR/RLR signaling modifier project, primary screen (AID 602276;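 active = inhibition at or above 50% at 10 µM; inactive = inhibition below 50%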;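 note: firefly luciferase from ISG56 promoter only with Renilla not read in this screen; 0% = Sendai virus plus DMSO and 100% = medium plus DMSO without virus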); details: HEK293 RL24 IRF3 luciferase reporter, at 10 µM, stronger effect = higher value
[8] = TLR3 IRF3 reporter activation blockers – cell-based, poly I:C stimulus, luciferase, 10K MLSCN set, primary screen (AID 602277;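 active = inhibition of the reporter signal at or above 50%; inactive = inhibition below 50%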); details: HEK293-TLR3 RL24 IRF3 luciferase reporter, at 10 µM, stronger effect = higher value

Voltage-gated potassium channel subunit beta-2 (Rattus norvegicus), sequence (P62483 whole entry, looked up): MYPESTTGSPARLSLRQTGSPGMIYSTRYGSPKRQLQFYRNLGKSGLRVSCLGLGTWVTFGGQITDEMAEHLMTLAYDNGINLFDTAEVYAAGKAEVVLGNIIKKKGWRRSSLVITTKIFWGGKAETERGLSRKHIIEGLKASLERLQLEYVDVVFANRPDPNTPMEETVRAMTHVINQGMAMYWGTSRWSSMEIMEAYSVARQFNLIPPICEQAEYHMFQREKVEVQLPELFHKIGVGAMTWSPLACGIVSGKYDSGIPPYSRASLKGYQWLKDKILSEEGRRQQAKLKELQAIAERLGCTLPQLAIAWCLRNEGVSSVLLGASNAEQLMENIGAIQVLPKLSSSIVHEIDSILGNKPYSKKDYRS
Alpha-2C adrenergic receptor (Homo sapiens), sequence (P18825 whole entry, looked up): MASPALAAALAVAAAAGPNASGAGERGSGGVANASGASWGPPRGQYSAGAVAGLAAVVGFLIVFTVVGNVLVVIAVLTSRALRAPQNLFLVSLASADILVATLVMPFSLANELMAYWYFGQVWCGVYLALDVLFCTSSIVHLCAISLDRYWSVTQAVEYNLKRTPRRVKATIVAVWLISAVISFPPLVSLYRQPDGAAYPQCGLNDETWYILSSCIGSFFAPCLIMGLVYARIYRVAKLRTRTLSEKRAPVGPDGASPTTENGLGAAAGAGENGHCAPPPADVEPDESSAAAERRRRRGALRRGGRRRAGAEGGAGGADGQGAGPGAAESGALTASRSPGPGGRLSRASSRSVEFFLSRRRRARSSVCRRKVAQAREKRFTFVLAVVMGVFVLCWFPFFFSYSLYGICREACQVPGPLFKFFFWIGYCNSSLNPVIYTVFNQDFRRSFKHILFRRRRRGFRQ

SMILES	cell count [1]	inhibition [1]	inhibition of aggregation [2]	nuclei count [2] [%]	inhibition [3]	nuclei count [3] [%]	fluorescence slope [4]	NADPH fluorescence slope [5]	slope [6]	inhibition [7]	inhibition [8]
Cc1c(NC(=O)c2noc3c2CCc2ccccc2-3)c(=O)n(-c2ccccc2)n1C	620	-3.4% (inactive)	-4.3% (inactive)	110	-79.6% (inactive)	116	-0.474 (inactive)	2.6e-05 (inactive)	0.0062 (inactive)	2.37% (inactive)	-5.2% (inactive)
Cc1ccc(NC(=O)CSc2nnc(Cc3cccn3C)n2-c2ccc(F)cc2)cc1	562	12.9% (inactive)	-6.4% (inactive)	98.7	-118% (inactive)	91.3	-0.586 (inactive)	-2.1e-06 (inactive)	0.00658 (inactive)	8.62% (inactive)	23.7% (inactive)
CC1=C(C)CC2C(=O)N(c3cccc4ccccc34)C(=O)C2C1 (configuration not stated)	705	-2.3% (inactive)	1.2% (inactive)	106	-28.7% (inactive)	106	-0.569 (inactive)	-2.7e-05 (inactive)	0.00739 (inactive)	0.65% (inactive)	28.7% (inactive)
Cc1cccc(C)c1OCc1nnc(SCC(=O)Nc2ccccc2F)o1	592	-12% (inactive)	21.8% (inactive)	67.2	4% (inactive)	109	-0.558 (inactive)	-3e-05 (inactive)	0.00659 (inactive)	16.4% (inactive)	25.4% (inactive)
Nc1nc(SCc2nc3scc(-c4cccs4)c3c(=O)[nH]2)n[nH]1	473	3.8% (inactive)	10.7% (inactive)	103	-112% (inactive)	116	-0.432 (inactive)	8.2e-06 (inactive)	0.00447 (inactive)	1.51% (inactive)	4.54% (inactive)
Cn1c(=O)cc(OCC(=O)NCCCN2CCN(c3cccc(Cl)c3)CC2)c2ccccc21	583	8% (inactive)	-42.4% (inactive)	98.2	-83.7% (inactive)	128	-0.514 (inactive)	-1.4e-05 (inactive)	0.00636 (inactive)	25% (inactive)	31.3% (inactive)
COc1cccc(NC(=O)C2CCCN2C(=O)Nc2cccc(F)c2)c1 (configuration not stated)	584	-15.1% (inactive)	-3.6% (inactive)	86.9	-62.2% (inactive)	111	-0.512 (inactive)	-5.6e-05 (inactive)	0.00468 (inactive)	9.51% (inactive)	8.88% (inactive)
O=C(CCn1c(=O)oc2ccccc21)NCc1ccco1	686	-5.9% (inactive)	-10% (inactive)	104	-32.5% (inactive)	127	-0.598 (inactive)	-5.1e-05 (inactive)	0.00749 (inactive)	-5.54% (inactive)	6.8% (inactive)
COc1cc2c(=O)nc3n(c2cc1OC)C(c1ccccc1)N=C(N)N3 (configuration not stated)	398	-11.9% (inactive)	17.7% (inactive)	86.3	0.3% (inactive)	98.2	-0.312 (inactive)	-2.8e-05 (inactive)	0.00451 (inactive)	17.6% (inactive)	23.9% (inactive)
C/C(=N\O)C(=O)C(CN1CCCCC1)CN1CCCCC1	386	0.5% (inactive)	-0.1% (inactive)	89.2	-144% (inactive)	98.1	-0.437 (inactive)	1.9e-05 (inactive)	0.00389 (inactive)	-5.16% (inactive)	25.3% (inactive)
COC(=O)C(C)NC(=O)C12CC3CC(CC(C3)C1)C2 (configuration not stated)	512	-5.8% (inactive)	13.2% (inactive)	103	-31% (inactive)	124	-0.321 (inactive)	-2.1e-05 (inactive)	0.0064 (inactive)	-0.739% (inactive)	23% (inactive)
Cc1nc(C)c(C(=O)C2=C(O)C(=O)N(CCN3CCOCC3)C2c2ccco2)s1 (configuration not stated)	244	-3.2% (inactive)	0.6% (inactive)	86.3	-2.9% (inactive)	104	-0.388 (inactive)	-2.3e-06 (inactive)	0.00517 (inactive)	11% (inactive)	6.93% (inactive)
COc1ccc(C2CC(c3cccc(C)c3)n3ncnc3N2)cc1 (configuration not stated)	595	5.1% (inactive)	0% (inactive)	97.8	4% (inactive)	111	-0.569 (inactive)	1.9e-05 (inactive)	0.00625 (inactive)	-16.2% (inactive)	2.59% (inactive)
Cc1cc(N2CCN(c3ccccn3)CC2)n2nc(C)nc2n1	435	3.5% (inactive)	-16.4% (inactive)	105	-4.2% (inactive)	111	-0.376 (inactive)	-3.3e-05 (inactive)	0.00609 (inactive)	12.8% (inactive)	-7.58% (inactive)
O=C(Cn1nc(-c2ccc3c(c2)OCCO3)ccc1=O)Nc1ccc(N2CCOCC2)cc1	270	11.8% (inactive)	-53.9% (inactive)	90.7	-60.3% (inactive)	111	-0.429 (inactive)	-5.2e-05 (inactive)	0.00403 (inactive)	2.21% (inactive)	21% (inactive)
COc1cc(C(=O)NCCc2ccc3c(c2)OCCO3)ccc1OCC(=O)N1CCOCC1	632	2.4% (inactive)	11.3% (inactive)	87.3	-76.6% (inactive)	96.6	-0.298 (inactive)	-5.4e-05 (inactive)	0.00507 (inactive)	14.7% (inactive)	15.3% (inactive)
O=C(COC(=O)C1CCN(S(=O)(=O)c2cccs2)CC1)c1cc2ccccc2o1	536	-8.3% (inactive)	-0.1% (inactive)	98.7	-97.6% (inactive)	112	-0.501 (inactive)	-1.4e-05 (inactive)	0.00534 (inactive)	12.4% (inactive)	31.7% (inactive)
Cc1c(C(=O)OC2CCC(C)CC2)[nH]c2c1C(=O)CCC2 (configuration not stated)	625	-0.8% (inactive)	23.7% (inactive)	81.6	-31.8% (inactive)	118	-0.56 (inactive)	1.4e-05 (inactive)	0.00619 (inactive)	-106% (inactive)	-256% (inactive)
Cc1noc(C)c1CSc1nnc2n(-c3ccccc3)c(=O)c3ccccc3n12	342	-4% (inactive)	12.7% (inactive)	85.8	-27.6% (inactive)	89.5	-0.411 (inactive)	-1e-05 (inactive)	0.00571 (inactive)	7.36% (inactive)	20.9% (inactive)
C=CCn1c(SCC(=O)Nc2ccccc2OC)nnc1-c1ccccn1	684	9.1% (inactive)	32.8% (inactive)	65.8	-6.9% (inactive)	113	-0.344 (inactive)	-2.6e-05 (inactive)	0.0051 (inactive)	7.11% (inactive)	18.2% (inactive)
Cc1ccc(C(=O)Nc2ccc3c(c2)OCO3)cc1S(=O)(=O)N1CCCC1	396	0% (inactive)	12.6% (inactive)	83.3	14.2% (inactive)	107	-0.398 (inactive)	1.4e-05 (inactive)	0.00564 (inactive)	10.6% (inactive)	-64.5% (inactive)
CCn1cc(C(=O)NCC2CCCO2)c(=O)c2cc(S(=O)(=O)N(C)C3CCCCC3)ccc21 (configuration not stated)	528	3.7% (inactive)	-8.9% (inactive)	99.3	-60.9% (inactive)	97.9	-0.629 (inactive)	-3.4e-05 (inactive)	0.00653 (inactive)	16.7% (inactive)	33.2% (inactive)
Cc1onc(-c2ccccc2Cl)c1C(=O)N1CCc2ccccc21	398	-1.3% (inactive)	-6.4% (inactive)	104	-43.1% (inactive)	110	-0.405 (inactive)	9.6e-06 (inactive)	0.00452 (inactive)	10.6% (inactive)	34.8% (inactive)
Cc1ccc(S(=O)(=O)NCC(=O)N(CC(=O)NCc2ccccc2)CC2CCCO2)cc1 (configuration not stated)	341	-16.5% (inactive)	14.8% (inactive)	107	-31.2% (inactive)	170	-0.599 (inactive)	1.2e-05 (inactive)	0.00602 (inactive)	12.2% (inactive)	15.3% (inactive)
CC(=O)n1cc(-c2ccncc2)c2ccccc21	474	-5% (inactive)	22.9% (inactive)	69.3	-74.9% (inactive)	106	-0.57 (inactive)	-1.3e-05 (inactive)	0.00696 (inactive)	-5.39% (inactive)	11.5% (inactive)
Cn1c(SCC(=O)c2cc3ccccc3o2)nnc1-c1ccccc1	621	8% (inactive)	-8.5% (inactive)	66	-44.5% (inactive)	106	-0.527 (inactive)	-2.6e-05 (inactive)	0.00718 (inactive)	10.2% (inactive)	16.3% (inactive)
N#CC1=C(N)Oc2c(ccc3cccnc23)C1c1cccnc1 (configuration not stated)	749	7.3% (inactive)	4.4% (inactive)	89	-67.8% (inactive)	130	-0.469 (inactive)	-2e-05 (inactive)	0.0058 (inactive)	47.8% (inactive)	45.8% (inactive)

From PubChem BioAssay
